Assay outcomes (PubChem BioAssay)
The list is not random: actives were taken first. Their share in the collection is about 7.2%.
NIH3T3 tox = kills NIH 3T3 cells; NIH 3T3 viability, CellTiter-Glo ATP luminescence, 48-72 h; Potency, µM (series often up to 96.7 µM), for inactives: at the top dose activity change, negative = cytotoxicity, hits mostly inhibitors; 94,000 tested, 4.3% active; note: nearly all actives have a fitted effect of over 55% in size
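Cytotoxicity was measured by CellTiter-Glo ATP luminescence after 48 or 72 h compound exposure at 37 °C. Mouse NIH 3T3 fibroblasts were seeded at 400 cells/well and dosed by 23 nL pin transfer.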
Luciferase inh = blocks purified firefly luciferase enzyme activity | P08659 | purified P. pyralis luciferase, luminescence, biochemical | Potency, µM (series often up to 115 µM), most hits filed as inhibitors | 76,000 tested, 2.5% active; note: nearly all actives have a fitted effect of over 65% in size
Target sequence (P08659 whole entry, looked up): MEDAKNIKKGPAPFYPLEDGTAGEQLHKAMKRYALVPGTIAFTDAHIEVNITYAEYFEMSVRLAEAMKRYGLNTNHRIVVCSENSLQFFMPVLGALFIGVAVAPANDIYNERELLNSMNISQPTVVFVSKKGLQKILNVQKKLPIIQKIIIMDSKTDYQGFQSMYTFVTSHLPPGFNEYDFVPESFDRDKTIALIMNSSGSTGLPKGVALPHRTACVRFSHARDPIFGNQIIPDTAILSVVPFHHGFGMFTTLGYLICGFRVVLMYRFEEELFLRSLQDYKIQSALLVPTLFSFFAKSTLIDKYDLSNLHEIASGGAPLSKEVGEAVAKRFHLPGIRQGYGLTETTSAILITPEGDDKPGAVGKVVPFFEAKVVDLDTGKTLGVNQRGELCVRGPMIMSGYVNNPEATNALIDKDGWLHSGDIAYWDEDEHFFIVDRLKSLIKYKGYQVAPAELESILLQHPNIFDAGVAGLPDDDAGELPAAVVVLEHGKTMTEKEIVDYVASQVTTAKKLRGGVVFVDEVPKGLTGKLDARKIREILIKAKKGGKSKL
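Purified P. pyralis luciferase (10nM final) in 50mM Tris acetate pH 7.5, 10mM Mg acetate, 0.01% Tween-20, 0.05% BSA with 10uM D-luciferin and 10uM ATP. Compounds titrated qHTS. Luminescence imaged on CCD.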
NPR1 antag = blocks ANP-stimulated signaling of human Npr1 receptor. P16066. HEK293 hNpr1 GloSensor cGMP, ANP-stimulated luminescence. Potency, µM (highest dose often 46.3 µM), without a hit: at the highest dose activity change, negative = inhibition, actives largely listed as inhibitors. 76,000 tested, 1.6% active; calls by dose curve; note: nearly all actives have a fitted effect of over 60% in size
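HEK293 cells stably expressing human Npr1 and cGMP GloSensor pGS-40F, loaded 2 h with 2% GloSensor reagent, given compound 30 min at room temperature. Luminescence read before and 20 min after 0.1 nM hNppA.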
SNCA viab count = counter-screen for SNCA expression inhibitors: cell viability; Potency, µM (series often up to 57.1 µM), inactives show at the highest dose activity change, negative = cytotoxicity, usual class: cytotoxic; HEK-293-SNCA-luc viability, GF-AFC fluorescence, 24 h; 150,000 tested, 0.12% active;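 note: 0% = DMSO-treated cells and -100% = medium-only wells without cells; nearly all actives have a fitted effect of over 30% in size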
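HEK-293-SNCA-luc cells (1500/well) plated 24 h, then exposed 24 h to a dilution series; GF-AFC added 30 min at 37C, fluorescence 405/540 nm; normalised to medium-only and DMSO wells, Hill fit.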
HEK cytotox = kills HEK 293 cells | HEK 293 viability, ATP luminescence (CellTiter-Glo), 48-72 h | Potency, µM (highest dose often 115 µM), for inactives: top-dose activity change, negative = cytotoxicity, most hits filed as inhibitors | 94,000 tested, 6.6% active | AID 1345083; note: nearly all actives have a fitted effect of over 60% in size
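ATP-coupled CellTiter-Glo luminescence served as viability read-out, recorded 10 min after reagent addition at room temperature. HEK 293 cells, 250 cells/well, had been incubated with pintool-transferred compound for 48 or 72 hr at 37 degree Celsius.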
SNCA expr inhib = SNCA gene expression inhibition; HEK-293 SNCA-luciferase knock-in, luminescence, 24 h; Potency, µM (titrated, usually from 57.2 µM), inactives show at the highest dose activity change, negative = inhibition, usual class: inhibitors; 140,000 tested, 0.17% active;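 note: plate controls were DMSO cells for no effect and cell-free wells for full effect; nearly all actives have a fitted effect of over 45% in size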
* = called active by the depositor; [ ] = dose if it differs, or a comment. Unless noted, calls come from the whole dose curve; as a rule, active = well fitted curve in the direction sought with a large enough effect; inconclusive = small, poorly fitted or top-dose-only effect, or another doubt; inactive = no such curve, though single readings can be large; an effect the other way counts as inactive or inconclusive. Unless noted, % is set by controls: 0 for no effect and ±100 for the full control effect; potency is the fitted concentration of half-maximal effect.

How did COc1ccc(S(=O)(=O)NC[C@@H]2C=C(C)[C@H](CC(=O)N(C)Cc3cccnc3)C[C@H]2C(C)C)cc1 do in these assays?
NIH3T3 tox: 10µM*; Luciferase inh: inactive; NPR1 antag: -12%; SNCA viab count: -28%; HEK cytotox: inconclusive; SNCA expr inhib: -1%

What do the screens show for `C=CCNC(=O)N[C@H]1[C@H](O)[C@@H](N2CCN(C(C)=O)CC2)[C@@H]2OC[C@H]1O2`?
NIH3T3 tox: inactive; Luciferase inh: inactive; NPR1 antag: 1%[70.6 µM]; SNCA viab count: -5%[87.6 µM]; HEK cytotox: inactive; SNCA expr inhib: inconclusive

Results for CCCCOc1ccccc1C(=O)Nc1onc2c1CCCC2 ?
SNCA viab count: 1%; SNCA expr inhib: 6%

What do the screens show for `Cc1cc(C(=O)N2CC(c3nnc(C(C)C)o3)C3(CCOCC3)C2)n(C)n1` (stereo unspecified)?
NIH3T3 tox: -4%; Luciferase inh: inactive; NPR1 antag: 2%; SNCA viab count: 10%; HEK cytotox: -5%; SNCA expr inhib: 1%

What do the screens show for `O=C(Nc1cc(-c2ccncc2)nn1-c1ccccc1)c1ccccc1`?
NIH3T3 tox: inconclusive; SNCA viab count: -7%; HEK cytotox: inconclusive; SNCA expr inhib: 21%

Results for O=C(c1ccsc1)N1CCC2(CC1)NC(=O)N(Cc1ccccc1)C2=O ?
NIH3T3 tox: inconclusive; Luciferase inh: inactive; NPR1 antag: -10%; SNCA viab count: 6%; HEK cytotox: -26%; SNCA expr inhib: -24%

Results for O=C(NCCOc1cccnc1)c1cn(Cc2cccc(C(F)(F)F)c2)nn1 ?
NIH3T3 tox: inconclusive; Luciferase inh: inactive; NPR1 antag: -1%; SNCA viab count: -1%; HEK cytotox: 28µM*; SNCA expr inhib: 26%

How did O=C(CSc1ncc(-c2ccccc2)[nH]1)Nc1cccc(C(F)(F)F)c1 do in these assays?
SNCA viab count: inconclusive; SNCA expr inhib: -24%

How did COc1ccccc1N1CCN(C(=O)Cn2cccc2-c2nc(-c3ccc(F)cc3)no2)CC1 do in these assays?
NIH3T3 tox: inconclusive; Luciferase inh: inactive; NPR1 antag: -4%; SNCA viab count: -3%; HEK cytotox: 40µM*; SNCA expr inhib: -13%

Results for O=C1c2cnc(-c3cccc(O)c3)nc2OCCN1Cc1ccc(F)cc1F ?
NIH3T3 tox: inconclusive; Luciferase inh: inactive; NPR1 antag: -18%[70.6 µM]; SNCA viab count: -16%[87.6 µM]; HEK cytotox: inconclusive; SNCA expr inhib: -11%[87.6 µM]

What do the screens show for `CC(C)N1C[C@H](O)C[C@H]1c1nnc2n1CCN(C(=O)c1ccsc1)C2`?
NIH3T3 tox: 1%; Luciferase inh: inactive; NPR1 antag: 5%; SNCA viab count: 0%[12.5 µM]; HEK cytotox: inactive; SNCA expr inhib: 25µM*

How did O=C(c1ccccc1)N1CCC(n2cc(-c3nc(-c4ccccc4)no3)nn2)CC1 do in these assays?
NIH3T3 tox: 40µM*; Luciferase inh: inactive; NPR1 antag: 0%; SNCA viab count: -2%; HEK cytotox: inconclusive; SNCA expr inhib: 34%

How did Cc1noc(C)c1S(=O)(=O)N1CCC(OCc2noc(C3CCCO3)n2)CC1 (stereo unspecified) do in these assays?
NIH3T3 tox: inconclusive; SNCA viab count: -28%; HEK cytotox: -23%; SNCA expr inhib: -3%

Results for O=C(c1ccco1)N1CCC(n2cc(-c3nc(-c4ccccc4)no3)nn2)CC1 ?
NIH3T3 tox: inconclusive; Luciferase inh: inactive; NPR1 antag: -2%; SNCA viab count: 1%; HEK cytotox: inconclusive; SNCA expr inhib: 48%

How did COc1ccc(C(=O)N2C[C@@H](Oc3ccccc3)C[C@@H]2C(=O)N2CCOCC2)cc1 do in these assays?
NIH3T3 tox: -26%; Luciferase inh: inactive; NPR1 antag: -6%; SNCA viab count: -20%; HEK cytotox: -16%; SNCA expr inhib: 1%

How did CCOC(=O)C1(Cc2ccccc2C(F)(F)F)CCN(C(C)Cc2cccc(C)n2)CC1 (stereo unspecified) do in these assays?
NIH3T3 tox: 28µM*; Luciferase inh: inactive; NPR1 antag: inconclusive; SNCA viab count: inconclusive; HEK cytotox: 13µM*; SNCA expr inhib: -22%

Results for COc1ccc(-c2cc(N3CCCC(NC(=O)c4cccc(C#N)c4)C3)n[nH]2)cc1 (stereo unspecified) ?
NIH3T3 tox: inconclusive; Luciferase inh: 20µM*; NPR1 antag: -16%; SNCA viab count: -11%; HEK cytotox: inconclusive; SNCA expr inhib: inconclusive

How did COc1ccccc1-c1cccc(CN2CCC(NC(=O)Nc3ccccc3F)CC2)c1 do in these assays?
NIH3T3 tox: 18µM*; SNCA viab count: -1%; HEK cytotox: 25µM*; SNCA expr inhib: -23%

What do the screens show for `Cc1cc(C)cc(-c2ccc(CN3CCCC(NC(=O)c4ccc(C(F)(F)F)cc4)C3)cc2)c1` (stereo unspecified)?
NIH3T3 tox: -8%; SNCA viab count: -7%; HEK cytotox: -5%; SNCA expr inhib: -6%

What do the screens show for `Cc1cccc(NC(=O)Cn2ccn3nc(-c4ccccc4)c(CO)c3c2=O)c1C`?
NIH3T3 tox: inconclusive; Luciferase inh: inactive; NPR1 antag: 0%; SNCA viab count: -13%; HEK cytotox: 89µM*; SNCA expr inhib: -18%

What do the screens show for `Cc1ccc(OCc2nc(C3CCN(S(=O)(=O)Cc4ccccc4F)C3)no2)cc1` (stereo unspecified)?
NIH3T3 tox: inconclusive; Luciferase inh: inactive; NPR1 antag: inconclusive; SNCA viab count: -27%; HEK cytotox: 25µM*; SNCA expr inhib: inconclusive

How did CN(C)C(=O)c1cc(-c2ccc(Cl)cc2)cn1C do in these assays?
NIH3T3 tox: -25%; Luciferase inh: inconclusive; NPR1 antag: 0%; SNCA viab count: -7%; HEK cytotox: inconclusive; SNCA expr inhib: 58%

Results for O=c1cc(N2CCOCC2)oc2c(NCc3ccc(F)cc3)nccc12 ?
NIH3T3 tox: 25µM*; Luciferase inh: inactive; NPR1 antag: 4%[70.6 µM]; SNCA viab count: -10%[87.6 µM]; HEK cytotox: inconclusive; SNCA expr inhib: -6%[87.6 µM]

Results for CC(C)(C)c1ccc(C(=O)N2CCC(c3n[nH]c(=O)n3-c3ccccc3)CC2)cc1 ?
NIH3T3 tox: -26%; Luciferase inh: inactive; NPR1 antag: 0%; SNCA viab count: 1%; HEK cytotox: inconclusive; SNCA expr inhib: 9%
